Test results: PubChem BioAssay (EPA / NIEHS)
Values joined by “and” are separate entries in the source; they are usually repeats but may differ in a detail not shown here. Identical values can stand only once. Results filed as inconclusive are left out. Active and inactive are the calls of the source. Rule for the calls, unless noted: active = hit-call score of the fitted dose curve at least 0.9, where 1 is the maximum; inconclusive = response in the unintended direction; inactive = score below 0.9.

How the values were obtained:
[1] = tested on: SRY-box transcription factor 17 (SOX17) Protein Expression, Deisenroth Lab, SOX17 (gene 64321); test: CCTE_Deisenroth_DEVTOX-GLR_legacy_Sox17: (Legacy) CCTE's DevTox GLR-Endo Assay Evaluation of SRY-box transcription factor 17 (SOX17) Protein Expression, Deisenroth Lab (AID 2284341; active = hit-call score of the fitted dose curve at least 0.9, where 1 is the maximum; inactive = score below 0.9); settings: actives raise or lower the signal
Method: CCTE_Deisenroth_DEVTOX-GLR_legacy assay is a cell-based, multiplex-readout assay that uses RUES2-GLR, a human pluripotent cell line, with measurements taken at 48 hours after chemical dosing in a 384-well microplateCCTE_Deisenroth_DEVTOX-GLR_legacy_Sox17 is one of 4 assay components calculated from the CCTE_Deisenroth_DEVTOX-GLR_legacy assay and it measures an increase in the percentage of cells in an endoderm state. It is designed to make measurements of inducible reporter a form of fluorescent protein induction as detected with optical fluorescence microscopy. Percentage Sox17+ cells are determined by calculating the number of Sox17+ cells divided by cell count. A cell is Sox17+ if the cell Sox17 mean intensity is 5x BMAD above the pluripotent control median cell Sox17 mean. The assay endpoints were analyzed with bidirectional fitting relative to 0.2% DMSO control in the CCTE_Deisenroth_DEVTOX-GLR_Endo assay.Data from the assay component CCTE_Deisenroth_DEVTOX-GLR_legacy_Sox17 was analyzed into 1 assay endpoint. This assay endpoint, CCTE_Deisenroth_DEVTOX-GLR_legacy_Sox17, was analyzed with bidirectional fitting relative to DMSO as the negative control and baseline activity. Using a type of inducible reporter, gain or loss-of-signal activity can be used to understand changes in gene expression. Furthermore, this assay endpoint can be referred to as a primary readout, because this assay has produced multiple assay endpoints where this one serves as a measure of endoderm differentiation. To generalize the intended target to other relatable targets, this assay endpoint is annotated to the transcription factor intended target family, where the subfamily is SRY-related HMG-box.
(§1) All assay protocols are aligned to the DevTox GLR-Endo assay workflow. Cells are seeded into 384-well microplates for 24 hours prior to initiating differentiation in defined media for a total duration of 48 hours. A total of two chemical exposures are administered in 24-hour intervals during the 48-hour differentiation period. At the assay termination point, cells are fixed and stained with a fluorescent dye demarcating the nucleus. High-content imaging is used to acquire brightfield and fluorescent channel images across 5 fields per well. Cell identification and mean biomarker fluorescence intensities are calculated with image analysis software to determine the total cell counts for viability assessment and the biomarker expression frequency for each lineage-dependent assay. A typical experimental design tests a 10-point concentration series (1 nM - 200 uM) for 28 compounds in single technical replicate. Assay plate controls include non-differentiated pluripotent cells (baseline control), lineage-specific differentiated cells (differentiation control), and DMSO solvent exposed differentiated cells (solvent control). Experiments typically comprise a minimum of four experimental replicates (n=4).

[2] = tested on: SRY-box transcription factor 2 (SOX2) Protein Expression, Deisenroth Lab, SOX2 (gene 6657); test: CCTE_Deisenroth_DEVTOX-GLR_legacy_Sox2: (Legacy) CCTE's DevTox GLR-Endo Assay Evaluation of SRY-box transcription factor 2 (SOX2) Protein Expression, Deisenroth Lab (AID 2284346; active = hit-call score of the fitted dose curve at least 0.9, where 1 is the maximum; inactive = score below 0.9)
Method: CCTE_Deisenroth_DEVTOX-GLR_legacy assay is a cell-based, multiplex-readout assay that uses RUES2-GLR, a human pluripotent cell line, with measurements taken at 48 hours after chemical dosing in a 384-well microplateCCTE_Deisenroth_DEVTOX-GLR_legacy_Sox2 is one of 4 assay components calculated from the CCTE_Deisenroth_DEVTOX-GLR_legacy assay that measures an increase in the percentage of cells in an ectodermal or pluripotent state. It is designed to make measurements of inducible reporter a form of fluorescent protein induction as detected with optical fluorescence microscopy. Percentage Sox2+ cells are determined by calculating the number of Sox2+ cells divided by cell count. A cell is Sox2+ if the cell Sox2 mean intensity is 5x BMAD above the directed endoderm control median cell Sox2 mean. The assay endpoint was analyzed with bidirectional fitting with the 0.2% DMSO control median percent Sox2 in the CCTE_Deisenroth_DEVTOX-GLR_Endo assay subtracted.Data from the assay component CCTE_Deisenroth_DEVTOX-GLR_legacy_Sox2 was analyzed into 1 assay endpoint. This assay endpoint, CCTE_Deisenroth_DEVTOX-GLR_legacy_Sox2, was analyzed in the positive analysis fitting direction relative to DMSO as the negative control and baseline activity. Using a type of inducible reporter, gain-of-signal activity can be used to understand changes in gene expression. Furthermore, this assay endpoint can be referred to as a secondary readout, because this assay has produced multiple assay endpoints where this one serves as a measure of pluripotency or ectoderm differentiation. To generalize the intended target to other relatable targets, this assay endpoint is annotated to the transcription factor intended target family, where the subfamily is SRY-related HMG-box.
as §1

[3] = VALA_MIGHUV1_ScratchOnly_WoundArea: VALA Sciences human Umbilical Vein Endothelial Cell Migration (MIGHUV) Assay, Area of Scratch Wound Inhibited Recovery (AID 2284336)
Summary of the method: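 Wound area remaining after 24 h recovery imaged by Hoechst nuclear fluorescence in scratched HUVEC cultures, chemicals added within 30 min of scratching across a 6-point series. Gain of signal fitted against 0.1% DMSO; cytochalasin D positive control.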

[4] = VALA_TUBHUV_Agonist_TubuleLength: VALA Sciences human Umbilical Vein Endothelial Tubule Formation (TUBHUV) Agonism Assay (AID 2284337)
Summary of the method: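 Tubule length quantified by CD31 immunofluorescence imaging after fixation. HUVEC-HDF co-cultures (1:3) pre-grown 3 days with 10 ng/ml VEGF, then dosed 3 days in VEGF medium; 0.1 % DMSO vehicle baseline.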

[5] = VALA_TUBIPS_Agonist_CellCount: Viability Assessment in the VALA Sciences human iPS-derived Endothelial Tubule Formation (TUBIPS) Agonism Assay (AID 2284338)
Method: VALA_TUBIPS_Agonist is a cell-based, multiplexed assay that uses human iPS-derived endothelial cells (iPSC). Measurements were taken 72 hours after chemical dosing in a 96-well plate.VALA_TUBIPS_Agonist_CellCount is the one of two assay components measured from the VALA_TUBIPS_Agonist assay. It is designed to make measurements of viability, a form of viability reporter, as detected with fluorescence intensity signals by HCS Fluorescent Imaging technology. Data from the assay component VALA_TUBIPS_Agonist_CellCount was analyzed at the endpoint, VALA_TUBIPS_Agonist_CellCount, in the positive analysis fitting direction relative to DMSO as the negative control and baseline of activity. Using a type of viability reporter, loss-of-signal activity can be used to understand viability. To generalize the intended target to other relatable targets, this assay endpoint is annotated to the cell cycle intended target family, where the subfamily is cell count.
This HUVEC-HDF assay was designed to detect chemical suppression of tubulogenesis, i.e. antagonism. To measure tubulogenesis antagonism, HUVEC cells were co-cultured with HDF cells at a 1:3 ratio for 3-days in 10 ng/ml VEGF (i.e., favorable conditions with growth factors), then changed to assay medium containing 10 ng/ml VEGF and ToxCast compounds for an additional 3-day period. […]

[6] = VALA_TUBIPS_Antagonist_CellCount: Viability Assessment in the VALA Sciences human iPS-derived Endothelial Tubule Formation (TUBIPS) Antagonism Assay (AID 2284335)
[7] = CCTE_Mundy_HCI_iCellGluta_NOG_NeuronCount: CCTE's Neurite Outgrowth Assay in iCellGluta cells for Neuron Count, Mundy Lab (AID 2284340);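 note: cells fixed about 48 h after compound addition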
Summary of the method: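 Neuron count read by automated high-content imaging of Hoechst 33342 and betaIII-tubulin/Alexa Fluor-488 labelling in human iPSC glutamatergic neurons. Activity fitted relative to DMSO.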

[8] = CCTE_Mundy_HCI_iCellGluta_NOG_NeuriteCount: CCTE's Neurite Outgrowth Assay in iCellGluta cells for Neurite Count, Mundy Lab (AID 2284342);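 note: chemical exposure about 48 hours starting 2 hours after plating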
SERPINA7 (gene 6906) = test: CCTE_GLTED_hTBG: CCTE's human Thyroxine-binding Globulin (TBG) Inhibition Assay, Great Lakes Toxicology and Ecology Division (GLTED) Lab (AID 2284343);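 note: active chemicals lower fluorescence versus DMSO baseline by displacing probe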
Method: CCTE_GLTED_hTBG is a cell-free, single-readout assay designed to test the chemicals' ability to displace T4 from the human thyroxine-binding globulin (TBG) protein. TBG is incubated in presence of test chemical for 2 hours during which disrupting chemicals displace ANSA from the TBG protein. Results read fluorescence at 380 excitation and 475 emission.CCTE_GLTED_hTBG is the assay component measured from the CCTE_GLTED_hTBG assay. It is designed to make measurements of fluorescent polarization, using a form of binding reporter, as detected with Fluorescence signals by Fluorescence technology.Data from the assay component CCTE_GLTED_hTBG was analyzed at the assay endpoint CCTE_GLTED_hTBG in the positive analysis fitting direction relative to DMSO as the negative control and baseline of activity. Using a type of binding reporter, loss-of-signal activity can be used to understand a chemical's ability to displace T4 from thyroxine-binding globulin. To generalize the intended target to other relatable targets, this assay endpoint is annotated to the 'transporter' intended target family, where the subfamily is 'hormone carrier protein'.
Human transthyretin (TTR) assay, developed at Great Lakes Toxicology and Ecology Division (GLTED) within the EPA's Center for Computational Toxicology and Exposure (CCTE), is designed to test the chemicals' ability to displace T4 from the TTR protein. TTR (0.5uM) is incubated in presence of test chemical for 2 hours during which disrupting chemicals displace ANSA from the TTR protein. Results read fluorescence at 380 excitation and 475 emission.

[9] = tested on: SRY-box transcription factor 2 (SOX2) Protein Expression, Deisenroth Lab, SOX2 (gene 6657); test: CCTE_Deisenroth_DEVTOX-GLR_Endo_SOX2: CCTE's DevTox GLR-Endo Assay Evaluation of SRY-box transcription factor 2 (SOX2) Protein Expression, Deisenroth Lab (AID 2284412)
Method: CCTE_Deisenroth_DEVTOX-GLR_Endo assay is a cell-based, multiplex-readout assay that uses RUES2-GLR, a human pluripotent cell line, with measurements taken at 48 hours after chemical dosing in a 384-well microplateCCTE_Deisenroth_DEVTOX-GLR_Endo_SOX2 is 1 of 4 assay components calculated from the CCTE_Deisenroth_DEVTOX-GLR_Endo assay and it measures the percentage of cells in an ectoderm state. Using a type of inducible fluorescent protein reporter, gain-of-signal activity can be used to understand changes in gene expression with fluorescent microscopy. The percentage SOX2+ cells are determined by calculating the number of SOX2+ cells divided by the cell count. To generalize the intended target to other relatable targets, this assay component is annotated to the transcription factor intended target family, where the subfamily is SRY-related HMG-box.Data from the assay component CCTE_Deisenroth_DEVTOX-GLR_Endo_SOX2 was analyzed as 1 assay endpoint. The endpoint is the percent SOX2+ cell population minus the 0.2% DMSO control in the CCTE_Deisenroth_DEVTOX-GLR_Endo assay. Furthermore, this assay endpoint can be referred to as a secondary readout, because this assay has produced multiple assay endpoints where this one serves as a measure of ectoderm differentiation.
as §1

Question: For `NC(=O)NO`, which outcome [1] is on record?
Answer: inactive

Question: And the outcome [2]?
Answer: inactive

Question: Which AC50 [3] does the source give for `CC(C)c1cccc(C(C)C)c1N1C(=O)c2ccc(O)cc2C1=O` here?
Answer: 5.98 µM (active) and 22.1 µM (active)

Question: What about the AC50 [4] of the same compound?
Answer: 85 µM (active) and 7.58 µM (active)

Question: What about the AC50 [5] of the same compound?
Answer: 80.2 µM (active)

Question: Which results are given for `O=P(OC(CCl)CCl)(OC(CCl)CCl)OC(CCl)CCl`?
Answer: outcome [6]: inactive; outcome [4]: inactive; outcome [5]: inactive; outcome [7]: inactive; outcome [8]: inactive; AC50 (SERPINA7 (gene 6906)): 3.27 µM (active)

Question: With `Nc1ccc(Nc2ccccc2)cc1` as the compound, how does the AC50 (SERPINA7 (gene 6906)) read?
Answer: 50 µM (active)

Question: With `CC[C@H](C)C(=O)O[C@H]1C[C@@H](C)C=C2C=C[C@H](C)[C@H](CC[C@@H]3C[C@@H](O)CC(=O)O3)[C@H]21` as the compound, how does the AC50 [1] read?
Answer: 7.97 µM (active)

Question: What about the AC50 [2] of the same compound?
Answer: 41.7 µM (active)

Question: What about the AC50 [9] of the same compound?
Answer: 62.1 µM (active)

Question: Which AC50 (SERPINA7 (gene 6906)) does the source give for `O=C(O)c1cccc(Oc2ccccc2)c1` here?
Answer: 19.2 µM (active)

Question: With `CC[C@H]1OC(=O)[C@H](C)[C@@H](O[C@H]2C[C@@](C)(OC)[C@@H](O)[C@H](C)O2)[C@H](C)[C@@H](O[C@@H]2O[C@H](C)C[C@H](N(C)C)[C@H]2O)[C@](C)(O)C[C@@H](C)C(=O)[C@H](C)[C@@H](O)[C@]1(C)O` as the compound, how does the outcome [7] read?
Answer: inactive

Question: And the outcome [8]?
Answer: inactive

Question: What does the source list for `Cn1c(=O)c2c(ncn2C)n(C)c1=O`?
Answer: outcome [1]: inactive; outcome [2]: inactive; AC50 [9]: 33.8 µM (active)

Question: Which outcome [1] does the source give for `C[C@](N)(Cc1ccc(O)c(O)c1)C(=O)O` here?
Answer: inactive

Question: And the outcome [2]?
Answer: inactive

Question: What about the outcome [9] of the same compound?
Answer: inactive

Question: What does the source list for `Nc1nc2ncc(CNc3ccc(C(=O)N[C@@H](CCC(=O)O)C(=O)O)cc3)nc2c(=O)[nH]1`?
Answer: outcome [1]: inactive; outcome [2]: inactive; outcome [9]: inactive

Question: What does the source list for `O=C(O)c1cc(N=Nc2ccc(S(=O)(=O)Nc3ccccn3)cc2)ccc1O`?
Answer: outcome [1]: inactive; AC50 (SERPINA7 (gene 6906)): 15.9 µM (active); outcome [2]: inactive

Question: What does the source list for `O=C1CCC(N2C(=O)c3ccccc3C2=O)C(=O)N1` (stereo not drawn)?
Answer: AC50 [1]: 1.44 µM (active); outcome [2]: inactive

Question: Which AC50 (SERPINA7 (gene 6906)) does the source give for `Oc1ccc2c(c1)-c1ccccc1C2` here?
Answer: 19.4 µM (active)
